The source of these data is PubChem BioAssay (EPA / NIEHS).

Values joined by “and” are separate entries in the source; they are usually repeats but may differ in a detail not shown here. Equal entries are not always repeated. The source holds several records for some structures; these can differ, active in one and inactive in another. Active and inactive are the calls of the source. The calls were made as follows: active = hit-call score of the fitted dose curve at least 0.9, where 1 is the maximum; inactive = score below 0.9.

Read-out in experiment [1]: Plasminogen activator inhibitor-1 (PAI1), SERPINE1 (gene 5054)
Kind of experiment: BSK_MyoF_PAI1: BioMAP Diversity Plus: MyoF Assay for Plasminogen activator inhibitor-1 (PAI1) Biomarker Activity (AID 2284256).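 As to outcome: PAI-1 protein level measured by ELISA in fibroblast cultures.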 The settings on record: primary human lung fibroblasts. The method in brief: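 MyoF lung fibroblasts, human primary; compound 24 h; PAI-1 ELISA; positive-direction fit vs DMSO baseline; parallel SRB total-protein staining for cytotoxicity.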

Read-out in experiment [2]: Interleukin-8 (IL8), CXCL8 (gene 3576)
In words: BSK_MyoF_IL8: BioMAP Diversity Plus: MyoF Assay for Interleukin-8 (IL8) Biomarker Activity (AID 2284261). The following applies: primary human lung fibroblasts. The method in brief:
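Lung fibroblasts (human primary) → chemical exposure → 24 h → IL-8 measured by ELISA. Signal increase scored versus DMSO control.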

Read-out in experiment [3]: Decorin, DCN (gene 1634)
In words: BSK_MyoF_Decorin: BioMAP Diversity Plus: MyoF Assay for Decorin Biomarker Activity (AID 2284265). The settings on record: primary human lung fibroblasts. The method in brief:
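ELISA readout of decorin, 24 h post-dosing; primary human lung fibroblast (MyoF) culture; gain-of-signal fit vs DMSO baseline.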

Experiment [4] is described as follows: BSK_MyoF_SRB: Viability Assessment in the BioMAP Diversity Plus: MyoF Assay (AID 2284267).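 Also: total protein by SRB absorbance in parallel cultures as cytotoxicity measure.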 The following applies: primary human lung fibroblasts. The method in brief:
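Lung fibroblast cultures, 24 h post-dose; fix 10% TCA, stain 0.1% SRB, read 560 nm. Signal = total protein as cytotoxicity measure; fitted relative to DMSO negative control.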

Read-out in experiment [5]: Matrix Metallopeptidase 1 (MMP1), MMP1 (gene 4312)
Kind of experiment: BSK_MyoF_MMP1: BioMAP Diversity Plus: MyoF Assay for Matrix Metallopeptidase 1 (MMP1) Biomarker Activity (AID 2284268). The settings on record: primary human lung fibroblasts. The method in brief:
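Cells: human lung fibroblasts. Exposure: 24 h chemical dosing. Detection: ELISA for MMP1. Analysis: upward fitting against DMSO negative control.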

Read-out in experiment [6]: TIMP metallopeptidase inhibitor 1 (TIMP1), TIMP1 (gene 7076)
Kind of experiment: BSK_MyoF_TIMP1: BioMAP Diversity Plus: MyoF Assay for TIMP metallopeptidase inhibitor 1 (TIMP1) Biomarker Activity (AID 2284269). The settings on record: primary human lung fibroblasts. The method in brief:
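TIMP-1 levels were determined by ELISA in human lung fibroblasts treated for 24 h. DMSO served as negative control and baseline for upward curve fitting.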

Read-out in experiment [7]: Collagen I, COL1A1 (gene 1277)
In words: BSK_hDFCGF_CollagenI: BioMAP Diversity Plus: hDFCGF Assay for Collagen I Biomarker Activity (AID 2284250). The settings on record: primary human foreskin fibroblasts. The method in brief: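 ELISA read-out of Collagen I in human dermal foreskin fibroblast cultures, 24 h after dosing. Gain of signal versus DMSO vehicle defines activity.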

Read-out in experiment [8]: Plasminogen activator inhibitor-1 (PAI1), SERPINE1 (gene 5054)
In words: BSK_KF3CT_PAI1: BioMAP Diversity Plus: KF3CT Assay for Plasminogen activator inhibitor-1 (PAI1) Biomarker Activity (AID 2284252). The settings on record: primary human keratinocytes with fibroblasts. The method in brief: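 Keratinocyte + dermal fibroblast co-culture (human primary); 24 h post-dose; PAI-1 by ELISA; gain-of-signal fit vs DMSO control.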

Read-out in experiment [9]: Interleukin-8 (IL8), CXCL8 (gene 3576)
Kind of experiment: BSK_KF3CT_IL8: BioMAP Diversity Plus: KF3CT Assay for Interleukin-8 (IL8) Biomarker Activity (AID 2284254). The following applies: primary human keratinocytes with fibroblasts. The method in brief:
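IL-8 read-out: ELISA, 24 h post-dose, human skin primary co-culture (keratinocytes + foreskin fibroblasts). DMSO = baseline; positive-direction fit.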

Read-out in experiment [10]: Monocyte Chemoattractant Protein-1 (MCP1), CCL2 (gene 6347)
In words: BSK_IMphg_MCP1: BioMAP Diversity Plus: IMphg Assay for Monocyte Chemoattractant Protein-1 (MCP1) Biomarker Activity (AID 2284253). The settings on record: primary human endothelial cells with macrophages. The method in brief:
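ELISA readout of MCP-1 at 24 hours in IMphg co-cultures of venular endothelial cells and macrophages, normalised to DMSO; parallel cultures stained with sulforhodamine B for overt cytotoxicity.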

Read-out in experiment [11]: Macrophage Inflammatory Protein-1 Alpha (MIP1a), CCL3 (gene 6348)
In words: BSK_IMphg_MIP1a: BioMAP Diversity Plus: IMphg Assay for Macrophage Inflammatory Protein-1 Alpha (MIP1a) Biomarker Activity (AID 2284255). The settings on record: primary human endothelial cells with macrophages. The method in brief:
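MIP-1a protein levels were quantified by ELISA after 24 h treatment of human endothelial cell–macrophage co-cultures, compared with DMSO. Parallel cultures were fixed with TCA and stained with 0.1% SRB to gauge overt cytotoxicity.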

Read-out in experiment [12]: CD69, CD69 (gene 969)
Kind of experiment: BSK_IMphg_CD69: BioMAP Diversity Plus: IMphg Assay for CD69 Biomarker Activity (AID 2284257). The settings on record: primary human endothelial cells with macrophages. The method in brief:
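Readout is ELISA for CD69 in primary human venular endothelial cell/macrophage co-culture, taken at 24 h post-dosing. SRB staining of parallel cultures gauged overt cytotoxicity; signal increase versus DMSO defined activity.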

Read-out in experiment [13]: Eotaxin 3, CCL26 (gene 10344)
In words: BSK_BF4T_Eotaxin3: BioMAP Diversity Plus: BF4T Assay for Eotaxin 3 Biomarker Activity (AID 2284258). The following applies: primary human bronchial epithelial cells with fibroblasts. The method in brief:
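ELISA measurement of Eotaxin-3 after 24 h chemical exposure in a bronchial epithelial/dermal fibroblast co-culture, with DMSO as baseline. Parallel SRB staining (0.1% SRB after 10% TCA fixation, 560 nm) flagged overt cytotoxicity.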

Read-out in experiment [14]: Monocyte Chemoattractant Protein-1 (MCP1), CCL2 (gene 6347)
Kind of experiment: BSK_BF4T_MCP1: BioMAP Diversity Plus: BF4T Assay for Monocyte Chemoattractant Protein-1 (MCP1) Biomarker Activity (AID 2284259). The following applies: primary human bronchial epithelial cells with fibroblasts. The method in brief:
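MCP-1 ELISA readout taken 24 h after dosing in the BF4T system (bronchial epithelial cells plus dermal fibroblasts). Parallel SRB total-protein staining flagged cytotoxicity; DMSO served as baseline, positive fitting direction.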

Read-out in experiment [15]: Intercellular Adhesion Molecule 1 (ICAM1), ICAM1 (gene 3383)
Kind of experiment: BSK_BF4T_ICAM1: BioMAP Diversity Plus: BF4T Assay for Intercellular Adhesion Molecule 1 (ICAM1) Biomarker Activity (AID 2284260). The following applies: primary human bronchial epithelial cells with fibroblasts. The method in brief: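 ICAM-1 levels measured by ELISA after 24 h chemical treatment of bronchial epithelial cell/dermal fibroblast co-cultures, read against DMSO baseline. Overt cytotoxicity checked in parallel cultures by sulforhodamine B staining.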

Read-out in experiment [16]: CD90, THY1 (gene 7070)
In words: BSK_BF4T_CD90: BioMAP Diversity Plus: BF4T Assay for CD90 Biomarker Activity (AID 2284262). The settings on record: primary human bronchial epithelial cells with fibroblasts. The method in brief:
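CD90 levels by ELISA after 24 h treatment of human bronchial epithelial cell/dermal fibroblast cultures, analysed versus DMSO. Overt cytotoxicity checked in parallel cultures by sulforhodamine B staining.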

Read-out in experiment [17]: Interleukin-8 (IL8), CXCL8 (gene 3576)
In words: BSK_BF4T_IL8: BioMAP Diversity Plus: BF4T Assay for Interleukin-8 (IL8) Biomarker Activity (AID 2284263). The following applies: primary human bronchial epithelial cells with fibroblasts. The method in brief: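 Human bronchial epithelial cells with dermal fibroblasts co-culture; IL-8 measured by ELISA 24 hours after dosing, fitted vs DMSO. Cytotoxicity tracked in parallel cultures by SRB total-protein staining.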

Read-out in experiment [18]: Interleukin-1 alpha (IL1a), IL1A (gene 3552)
In words: BSK_BF4T_IL1a: BioMAP Diversity Plus: BF4T Assay for Interleukin-1 alpha (IL1a) Biomarker Activity (AID 2284264). The settings on record: primary human bronchial epithelial cells with fibroblasts. The method in brief: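 ELISA read-out of IL-1α from bronchial epithelial cell/dermal fibroblast co-cultures 24 h after compound addition. Increases scored against DMSO negative control. Cytotoxicity monitored by sulforhodamine B staining of parallel cultures.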

Read-out in experiment [19]: KRT18 (gene 3875)
Kind of experiment: BSK_BF4T_Keratin818: BioMAP Diversity Plus: BF4T Assay for Keratin 818 Biomarker Activity (AID 2284266). The settings on record: primary human bronchial epithelial cells with fibroblasts. The method in brief:
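Keratin 8/18 levels quantified by ELISA after 24 h chemical treatment of bronchial epithelial cell/dermal fibroblast co-cultures, fitted in positive direction relative to DMSO. Parallel SRB staining tracks overt cytotoxicity.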

Turning to `Cc1cc(C)c(O)c(C(C)(C)C)c1`, the AC50 (in general, the concentration at which the activity in the assay is half-maximal) in experiment [1] was 36.4 µM (active); in experiment [3], 35.4 µM (active); in experiment [4] it was 35.9 µM (active); in experiment [6], 31.6 µM (active). Moreover, the result in [2] and in experiment [5] was inactive.
`Cc1ccc(S(=O)(=O)C(I)I)cc1`: the AC50 in experiment [1] was 8.61 µM (active); in experiment [3], 5.2 µM (active); in [4], 8.6 µM (active); in experiment [5], 11.2 µM (active); in [6] it was 5.97 µM (active). In addition, the result in experiment [2] was inactive.
Consider `O=C=NCc1cccc(CN=C=O)c1`, for which the result in experiment [1], in experiment [2], in [3], in experiment [4], in [5] and in experiment [6] was inactive.
For the molecule `CCN(CC)c1ccc(C=O)c(O)c1`, the AC50 in [1] was 20 µM (active). Further, the outcome in experiment [2], in [3], in experiment [4], in experiment [5] and in experiment [6] was inactive.
`CCN=C1C=CC(=C(c2ccc(N(CC)CC)cc2)c2ccc(N(CC)CC)cc2)c2ccccc21`: the result in [7] and in [9] was inactive. The AC50 in experiment [8] was 1.64 µM (active) and 1.56 µM (active); in experiment [9] it was 2.34 µM (active).
On to `Brc1nc2ccccc2s1`, for which the result in experiment [1], in experiment [2], in experiment [3], in experiment [4], in experiment [5] and in experiment [6] was inactive.
As to `Cc1ccc(O)c(-n2nc3ccccc3n2)c1`, the result in experiment [1], in experiment [2], in [3], in [4], in experiment [5] and in experiment [6] was inactive.
For `CCN(CC)c1ccc(C=O)cc1`, the outcome in [1], in experiment [2], in experiment [3], in experiment [4], in experiment [5] and in [6] was inactive.
For `Cc1cnccn1`, the result in experiment [1], in [2], in experiment [3], in experiment [4], in experiment [5] and in experiment [6] was inactive.
As for `O=C(c1ccccc1)c1ccc(O)cc1O`, the outcome in experiment [1], in experiment [2], in experiment [3], in [4], in experiment [5] and in [6] was inactive.
`C[Si](Cl)(Cl)CCC(F)(F)C(F)(F)C(F)(F)C(F)(F)C(F)(F)C(F)(F)F`: the result in experiment [7], in experiment [8], in [10], in [9], in [11] and in [1] was inactive. The outcome in experiment [12], in experiment [13], in [14], in [15], in experiment [2] and in experiment [16] was inactive. In addition, the result in experiment [17], in experiment [18], in experiment [3], in [19], in experiment [4] and in [5] was inactive. For the same molecule, in experiment [6], the outcome was inactive.
